The structures appear in SMILES notation. Values joined by “and” are separate entries in the source; they are usually repeats but may differ in a detail not shown here. Identical values can stand only once. Some compounds were tested as several samples or in several runs, with calls that do not always agree. Active and inactive are the calls of the source. The calls were made as follows: active = hit-call score of the fitted dose curve at least 0.9, where 1 is the maximum; inactive = score below 0.9.

The nature of the assay: ATG_E_Box_CIS: Attagene CIS-FACTORIAL HepG2 Assay for human Enhancer Box (E-box) (AID 2282936). The following applies: HepG2 E-box cis-reporter transcription, actives raise or lower the signal. As for the experimental part: ATG_CIS is a cell-based, multiplexed-readout assay that uses HepG2, a human liver cell line, with measurements taken at 24 hours after chemical dosing in a 24-well plate.ATG_E_Box_CIS is one of 52 assay component(s) measured or calculated from the ATG_CIS assay. It is designed to make measurements of mRNA induction, a form of inducible reporter, as detected with fluorescence intensity signals by Reverse transcription polymerase chain reaction (RT-PCR) and Capillary electrophoresis technology.Data from the assay component ATG_E_Box_CIS was analyzed into 1 assay endpoint. This assay endpoint, ATG_E_Box_CIS, was analyzed with bidirectional fitting relative to DMSO as the negative control and baseline of activity. Using a type of inducible reporter, measures of mRNA for gain or loss-of-signal activity can be used to understand the reporter gene at the transcription factor-level as they relate to the gene USF1. Furthermore, this assay endpoint can be referred to as a primary readout, because this assay has produced multiple assay endpoints where this one serves a reporter gene function. To generalize the intended target to other relatable targets, this assay endpoint is annotated to the dna binding intended target family, where the subfamily is basic helix-loop-helix protein.
Human liver HepG2 cells are transiently transfected with multiple reporter transcription units (MRTUs) in 6-well plates using FuGene 6 reagent (Roche; 3 ml FuGene/1 mg DNA). The MRTU constructs are regulated by a cis-regulating element (promoter). […] A major difference between the CIS and TRANS system is that in CIS activities of endogenous TFs are measured, whereas the TRANS assay evaluates changes in activities of exogenous, chimeric NR-Gal4 proteins. […] At the end of 24 hour incubation, total RNA was isolated using TriZol reagent (Invitrogen). The isolated RNA is then reverse-transcribed using oligo(dT) primer and Mo-MLV reverse transcriptase (Invitrogen) with DNAse I (Ambion) treatment for 30 min. The one-tenth of the produced cDNA was amplified by PCR using Taq DNA polymerase (Invitrogen) and two reporter sequence-specific primers. The PCR products were fluorescently labeled by primer extension with 6-arboxyfluorescein (6-FAM) 5'-labeled reporter sequence-specific primer (2 min at 95 C, 20 s at 68 C and 10 min at 72 C) and these products were digested with 5U of HpaI (New England Biolabs) for 2h at 37 C. The fragments were purified using Qiaquick PCR columns (Qiagen), analyzed on an ABI 3130xL genetic analyzer (Applied Biosystems) with peak positions identified by using a set of X-rhodamine (ROX)-labeled MapMarker1000 molecular weight standards (BioVentures). The raw capillary electrophoresis data was processed using Attagraph software (Attagene).
As to `c1ccc(C[n+]2cccc3ccccc32)cc1`, the result was inactive.
As to `c1ccc2ccccc2c1`, the outcome was inactive.
As for `Cc1ccc(C(C)C)cc1`, the outcome was inactive.
For `CC(C)(O)c1ccc(CNC(=O)c2cccnc2Oc2ccc3nonc3c2)cc1`, the result was inactive.
With `CCCCCCCC[Si](OCC)(OCC)OCC`, the AC50 is 48.4 µM (active) and the outcome was inactive.
As for `CCCCCCCCOC(=O)c1cc(O)c(O)c(O)c1`, the outcome was inactive.
Consider `O=C(O)c1ccccc1-n1cc(C(=O)O)c(=O)c2cc(Nc3c(F)cc(F)cc3Cl)c(Cl)cc21`, for which the outcome was inactive.
As to `CCCCCCCCCCCC[N+](C)(C)C`, the AC50 is 33.4 µM (active) and 22.5 µM (active).
Consider `CN(C)c1ccc(C(=C2C=CC(=[N+](C)C)C=C2)c2ccc(N(C)C)cc2)cc1`, for which the half-maximal activity concentration (AC50) is 2.88 µM (active).
Turning to `CN1C(=O)CC[C@H]1c1cccnc1`, the outcome was inactive.
With `CO[C@H]1/C=C/O[C@@]2(C)Oc3c(C)c(O)c4c(O)c(c(/C=N/N5CCN(C)CC5)c(O)c4c3C2=O)NC(=O)/C(C)=C\C=C\[C@H](C)[C@H](O)[C@@H](C)[C@@H](O)[C@@H](C)[C@H](OC(C)=O)[C@@H]1C`, the result was inactive.
On to `O=C(OCCCCCCOC(=O)c1ccccc1)c1ccccc1`, for which the result was inactive.
As for `O=C1c2ccccc2C(=O)N1CCc1noc(-c2ccc(CN3CCCCCC3)s2)n1`, the outcome was inactive.
`c1ccc2n[nH]nc2c1`: the result was inactive.
With `CCCCOC(=O)c1ccc(O)cc1`, the result was inactive and the AC50 is 138 µM (active).
Turning to `NC(=O)c1nc(-c2cccc(-c3cc(F)ccc3OCC(F)(F)C(F)(F)F)c2)n[nH]1`, the result was inactive.
Regarding `Cc1ccc2oc(CN(Cc3ccccc3)C(=O)Nc3c(F)cc(F)cc3F)c(-c3ccc(Cl)cc3)c2c1`, the result was inactive.
For `CC(C)(c1cc(Br)c(O)c(Br)c1)c1cc(Br)c(O)c(Br)c1`, the outcome was inactive.
On to `C[C@]12CC[C@@H]3c4ccc(O)cc4CC[C@H]3[C@@H]1CC[C@H]2O`, for which the AC50 is 19.8 µM (active) and the result was inactive.
With `CCCCCCCCOc1ccc(C(=O)c2ccccc2)c(O)c1`, the outcome was inactive.
For `O=C=NCCCCCCN=C=O`, the outcome was inactive.
Take `Oc1ccc2ccccc2c1`: the outcome was inactive and the AC50 is 8.89 µM (active).
Regarding `Oc1ccccc1`, the result was inactive.
As for `CC1(C)NC(=O)N(c2ccc([N+](=O)[O-])c(C(F)(F)F)c2)C1=O`, the result was inactive.
In the case of `Cc1cc(F)ccc1-c1cc(N2CC[C@@H](O)[C@H]2CO)ncc1N(C)C(=O)C(C)(C)c1cc(C(F)(F)F)cc(C(F)(F)F)c1`, the result was inactive.
The same measure, in the same setting: in the case of `O=C(O)Cn1c(=O)n(Cc2ccc(Br)cc2F)c(=O)c2ccc(Cl)cc21` it was “inactive”; in that of `CCCCOC(=O)CC(CC(=O)OCCCC)(OC(C)=O)C(=O)OCCCC`, “inactive”.
For the compound `O=C(O)c1ccccc1C(=O)OCc1ccccc1`, the outcome was inactive.
With `COCC(C)OCC(C)OCC(C)O` (stereo not given), the outcome was inactive.
The same measure, in the same setting: with `Cc1ncc(CO)c(CO)c1O` the entry was “inactive”; with `CCCCCCCCCCCO`, “inactive”.
As for `O=C1CCC(C2CCCCC2)CC1`, the outcome was inactive and the AC50 is 185 µM (active).
On to `Cc1cc2c(cc1C(F)(F)F)N(C(=O)Nc1ccc(Oc3cccnc3C)nc1)CC2`, for which the result was inactive.
On the same count and under the same terms, with `CC(C)(C)c1cc(/C=C2\SC(N)=NC2=O)cc(C(C)(C)C)c1O` the entry was “inactive”; with `CCCC(=O)OCCC(C)C`, “inactive”.

A word on the AC50: it is the midpoint of the concentration-response curve, whichever way the signal moves.

The record behind these values is PubChem BioAssay (EPA / NIEHS).
